Results filed as inconclusive are left out. Activity calls are given as the source filed them. The calls were made as follows: active = hit-call score of the fitted dose curve at least 0.9, where 1 is the maximum; inconclusive = response in the unintended direction; inactive = score below 0.9.
Read-out: Cytochrome P450 2B6 (Homo sapiens) (UniProt P20813)
Assay: CLD_CYP2B6_24hr: CellzDirect (CLD) Gene Expression Assay for xenobiotic metabolism (CYP2B6) at 24 hours (AID 2283686)
Method: CLD_24hr is a cell-based, multiplexed-readout assay that uses hepatocyte, a human liver primary cell, with measurements taken at 24 hours after chemical dosing in a 96-well plate.CLD_CYP2B6_24hr is one of 16 assay component(s) measured or calculated from the CLD_24hr assay. It is designed to make measurements of mRNA induction, a form of inducible reporter, as detected with chemiluminescence signals by Quantitative Nuclease Protection Assay (qNPA) technology.Data from the assay component CLD_CYP2B6_24hr was analyzed at the endpoint, CLD_CYP2B6_24hr, in the positive analysis fitting direction relative to DMSO as the negative control and baseline of activity. Using a type of inducible reporter, gain-of-signal activity can be used to understand changes in the reporter gene as they relate to the gene CYP2B6. Furthermore, this assay endpoint can be referred to as a primary readout. To generalize the intended target to other relatable targets, this assay endpoint is annotated to the cyp intended target family, where subfamily is xenobiotic metabolism.
Human hepatocyte cultures were treated daily for two consecutive days with fresh dosing solutions containing appropriate concentrations of the 320 ToxCast chemicals (chemical identities were blinded to CellzDirect and other ToxCast collaborators), vehicle control (0.2% DMSO), and positive control inducers as summarized in Table 1. Due to the large number of treatment groups and chemicals examined, the ToxCast chemicals were divided into two groups (spanning two independent cultures of hepatocytes from separate donor preparations (Hu778: ToxCast plates 1 and 2; Hu776: ToxCast plates 3 and 4). Each preparation of human hepatocyte cultures was treated with respective vehicle control, medium only control, set of six positive controls/reference chemicals for the five hepatic receptor pathways, and a subset of eight of the ToxCast chemicals (indoxacarb, pyrithiobac-sodium, norflurazon, cyhalofop-butyl, methomyl, thiram, acetochlor, and propiconazole). These replicate data, coupled with internal replicates designed within the blinded ToxCast chemical library, provided additional data to evaluate interindividual differences between hepatocyte preparations and their potential impact on chemical profiles.Cell morphology and integrity were evaluated using phase-contrast microscopy as an indicator of hepatocyte cell health (Tyson & Green, 1987). Cultures for each treatment group (i.e., media, vehicle [0.2% DMSO], positive control inducers [multiple concentrations], and the ToxCast chemicals [multiple concentrations]) were observed and cell morphology was assessed relative to vehicle control cultures at each harvest time point (0, 6, 24, or 48 h). […] Images were evaluated at the conclusion of the study to assess changes in cell integrity and account for the effects of chemical exposure on uncharacteristic changes in concentration-dependent gene expression profiles. The results from these determinations of apparent cytotoxicity were annotated (yes/no) alongside the corresponding qNPA data for reference.At the conclusion of each treatment period, hepatocyte cultures (96-well) were washed with 1 volume of HBSS, lysed by addition of 25 ul ArrayPlate lysis buffer (HTG, Tucson, AZ), and 70 ul/well of Denaturation Oil, denatured by incubation at 95C for 10 min, and frozen at approximately -70C until analysis by nuclease protection assay (qNPA) (Roberts et al., 2007). For qNPA analysis, cell lysates were thawed at 50C for approximately 30 min, qNPA probes were added, and samples were incubated at 95C for 10 min to begin the detection process by denaturing the target RNA, dissociating the duplexes and secondary structure hybridization. At the conclusion of the hybridization period, S1 nuclease reagent was added to each sample to digest all nonprotected nucleotides at 50C for 60-90 min. […]

Row | Structure (SMILES) | outcome | AC50
1 | Cc1[nH]c(=O)n(C(C)(C)C)c(=O)c1Cl | inactive | –
2 | CCOCN(C(=O)CCl)c1c(C)cccc1CC | – | 2.05 µM (active)
3 | COC(=O)c1ccccc1S(=O)(=O)NC(=O)N(C)c1nc(C)nc(OC)n1 | inactive | –
4 | C#CCN1C(=O)COc2cc(F)c(N3C(=O)C4=C(CCCC4)C3=O)cc21 | – | 20 µM (active)
5 | O=C(NC(=O)c1c(F)cccc1F)Nc1ccc(OC(F)(F)C(F)OC(F)(F)F)c(Cl)c1 (stereo not given) | inactive | –
6 | COP(=S)(OC)Oc1ccc(SC)c(C)c1 | – | 20 µM (active)
7 | Oc1ccc(Cl)cc1Cc1ccccc1 | inactive | –
8 | CCCN(CCOc1c(Cl)cc(Cl)cc1Cl)C(=O)n1ccnc1 | – | 1.89 µM (active)
9 | CC(C)N(C(=O)COc1nnc(C(F)(F)F)s1)c1ccc(F)cc1 | – | 7.16 µM (active)
10 | N#Cc1c(Cl)c(Cl)c(Cl)c(C#N)c1Cl | inactive | –
11 | C[C@H]1[C@H](c2ccc(Cl)cc2)SC(=O)N1C(=O)NC1CCCCC1 | – | 2.58 µM (active)
12 | COc1cc(OC)nc(NC(=O)NS(=O)(=O)c2cc(NC=O)ccc2C(=O)N(C)C)n1 | inactive | –
13 | OCCOc1ccccc1 | inactive | –
14 | CCS(=O)(=O)c1cccnc1S(=O)(=O)NC(=O)Nc1nc(OC)cc(OC)n1 | inactive | –
15 | CCC(C)(C)C(=O)OC1=C(c2ccc(Cl)cc2Cl)C(=O)OC12CCCCC2 | inactive | –
16 | O=[N+]([O-])/N=C1\NCCN1Cc1ccc(Cl)nc1 | inactive | –
17 | Cc1cc(C)nc(NC(=O)NS(=O)(=O)c2ccccc2C(=O)OC2COC2)n1 | inactive | –
18 | O=S(=O)(O)C(F)(F)C(F)(F)C(F)(F)C(F)(F)C(F)(F)C(F)(F)C(F)(F)C(F)(F)F | inactive | –
19 | CC1(C)C(C=C(Cl)Cl)C1C(=O)OC(C#N)c1ccc(F)c(Oc2ccccc2)c1 (stereo not given) | inactive | –
20 | CNC(=O)/C=C(\C)OP(=O)(OC)OC | – | 0.000497 µM (active)

Row | Structure (SMILES) | outcome | AC50
21 | CCC(C)(NC(=O)c1cc(Cl)c(C)c(Cl)c1)C(=O)CCl (stereo not given) | – | 3.97 µM (active)
22 | ClC1C(Cl)C(Cl)C(Cl)C(Cl)C1Cl (stereo not given) | – | 1.39 µM (active)
23 | COc1nn(CSP(=S)(OC)OC)c(=O)s1 | – | 1.97 µM (active)
24 | CC(C)OC(=O)Nc1cccc(Cl)c1 | – | 7.72 µM (active)
25 | CC[C@H](C)[C@H]1O[C@]2(C=C[C@@H]1C)C[C@@H]1C[C@@H](C/C=C(\C)[C@@H](O[C@H]3C[C@H](OC)[C@@H](O[C@H]4C[C@H](OC)[C@@H](O)[C@H](C)O4)[C@H](C)O3)[C@@H](C)/C=C/C=C3\CO[C@@H]4[C@H](O)C(C)=C[C@@H](C(=O)O1)[C@]34O)O2 (tested in a mixture with another compound) | – | 3.97 µM (active)
26 | CC(C)(C)C(O)C(Oc1ccc(Cl)cc1)n1cncn1 (stereo not given) | – | 2.51 µM (active)
27 | O=C(O)C(F)(F)C(F)(F)C(F)(F)C(F)(F)C(F)(F)C(F)(F)C(F)(F)F | inactive | –
28 | O=[N+]([O-])c1c(Cl)c(Cl)c(Cl)c(Cl)c1Cl | – | 4.02 µM (active)
29 | COC(=O)c1ccccc1S(=O)(=O)NC(=O)Nc1nc(C)nc(OC)n1 | inactive | –
30 | COP(=O)(OC)OC=C(Cl)Cl | inactive | –
31 | Oc1cc(Cl)ccc1Oc1ccc(Cl)cc1Cl | inactive | –
32 | CC(C)(C)C(O)/C(=C\c1ccc(Cl)cc1Cl)n1cncn1 (stereo not given) | – | 0.621 µM (active)
33 | CCc1ccc(C(=O)NN(C(=O)c2cc(C)cc(C)c2)C(C)(C)C)cc1 | – | 2.19 µM (active)
34 | CCCN(CCC)c1c([N+](=O)[O-])cc(C(F)(F)F)cc1[N+](=O)[O-] | – | 2.06 µM (active)
35 | COC(=O)c1ccccc1CS(=O)(=O)NC(=O)Nc1nc(OC)cc(OC)n1 | inactive | –
36 | CCOC1Oc2ccc(OS(C)(=O)=O)cc2C1(C)C (stereo not given) | – | 3.12 µM (active)
37 | O=C(O)COc1ccc(Cl)cc1Cl | inactive | –
38 | COP(=S)(OC)Oc1ccc([N+](=O)[O-])cc1 | – | 5.28 µM (active)
39 | CNC(=O)CSP(=S)(OC)OC | inactive | –
40 | CCN(CC)C(=O)SCc1ccc(Cl)cc1 | – | 3.93 µM (active)

— PubChem BioAssay (EPA / NIEHS)
